Measurements from PubChem BioAssay AID720504 (National Center for Advancing Translational Sciences (NCATS), 2013).
Hit rate of the full screen: of about 360,000 compounds, about 10,000 (2.8%) were called active. Another 4% or so got no clear call; they are omitted. Calls come from the whole dose curve; as a rule, active = well fitted inhibition curve with a large enough effect; inconclusive = small, poorly fitted or top-dose-only effect; inactive = flat fitted curve, though single readings scatter. Shown is part of a subset that was picked to be rich in actives.

These compounds were tested against Serine/threonine-protein kinase PLK1 (Homo sapiens) (UniProt P53350) (assay: qHTS for Inhibitors of PLK1-PDB (polo-like kinase 1 - polo-box domain): Primary Screen). Settings: Plk1 PBD binding of FITC phosphopeptide, fluorescence polarization.
% is set by controls: 0 for no effect and ±100 for the full control effect; potency is the fitted concentration of half-maximal effect.
Note: nearly all actives have a fitted effect of over 65% in size.
Throughout, for max response, negative = inhibition: series mostly up to about 57 µM.

Sequence of Serine/threonine-protein kinase PLK1 (Homo sapiens) (P53350 whole entry, looked up, the tested form may be a part): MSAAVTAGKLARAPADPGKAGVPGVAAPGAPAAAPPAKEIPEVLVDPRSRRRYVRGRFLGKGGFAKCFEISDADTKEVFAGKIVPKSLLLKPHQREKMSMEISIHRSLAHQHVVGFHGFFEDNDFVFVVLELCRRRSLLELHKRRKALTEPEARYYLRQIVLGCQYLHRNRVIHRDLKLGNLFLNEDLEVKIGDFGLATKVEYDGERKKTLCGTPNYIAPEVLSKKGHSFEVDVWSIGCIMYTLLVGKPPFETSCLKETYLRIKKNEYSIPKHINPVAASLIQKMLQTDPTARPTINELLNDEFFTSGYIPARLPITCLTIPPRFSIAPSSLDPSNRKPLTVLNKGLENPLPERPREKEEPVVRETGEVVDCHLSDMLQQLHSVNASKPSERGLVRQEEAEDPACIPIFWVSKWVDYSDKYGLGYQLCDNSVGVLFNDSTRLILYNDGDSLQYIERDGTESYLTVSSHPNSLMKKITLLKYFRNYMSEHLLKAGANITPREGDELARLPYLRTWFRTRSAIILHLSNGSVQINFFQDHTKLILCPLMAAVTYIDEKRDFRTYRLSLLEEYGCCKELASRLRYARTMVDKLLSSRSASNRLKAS

SMILES | max response, negative = inhibition | Potency
CC(C)N=C1CCCC1C(=S)SSC(=S)C1CCCC1=NC(C)C (stereo not given) |  | 9.47 µM (active)
CCN1CCN(C2CCCCC2NS(=O)(=O)c2ccc(Cl)cc2)CC1 (stereo not given) |  | 26.7 µM (active)
COc1ccc(Cl)cc1-n1c(=S)sc2c(=O)n(-c3ccc(F)cc3)c(SCC(=O)O)nc21 |  | 23.8 µM (active)
CCCCC[C@@H]1C=C(C(=O)O)[C@H](c2ccc(C#N)cc2)N1S(=O)(=O)c1ccc(C)cc1 | -5.69% (inactive) | 
CCOC(=O)NNC(=O)c1ccc(Cl)cc1 | -5.54% (inactive) | 
COC(=O)c1nc(NC(=O)c2ccccc2)n[nH]1 |  | 26.7 µM (active)
Cc1ccc(NC(=O)O/N=C/c2cccc([N+](=O)[O-])c2)cc1 | -16.5% (inactive) | 
CCCCCCN1C[C@H](O)[C@@H](n2cc(C3CC3)nn2)C[C@@H]1c1ccc(Cl)cc1 | -0.475% (inactive) | 
CC/S(CC1CC1(Cl)Cl)=N\S(=O)(=O)c1ccc(C)cc1 (stereo not given) | -0.46% (inactive) | 
COc1cc(C=NC2CCCCC2)ccc1O | 4.49% (inactive) | 
Cc1cc(N2C(=O)C(=O)/C(=C(/O)c3ccccc3)C2c2cccc(Br)c2)no1 (stereo not given) | -15% (inactive) | 
CC(C)C1Cc2[nH][nH]c(=O)c2C(c2ccc(Cl)cc2)O1 (stereo not given) | -26.3% (inactive) | 
CCc1c(C)sc(NC(=O)c2ccc(Br)o2)c1C(=O)OC | -7.98% (inactive) | 
O=C(c1ccc(C(F)(F)F)cc1)N1CCC(=O)N([C@H](COCc2ccccc2)Cc2ccccc2)CC1 | -8.35% (inactive) | 
C#CCOc1ccccc1/C=C1/C(=O)ON=C1C |  | 2.38 µM (active)
O=C(NNS(=O)(=O)c1ccc(F)cc1)c1cnccn1 | -1.36% (inactive) | 
CCN1CCCC1CNC(=O)c1ccc2c(c1)NC(=O)/C(=C\c1ccccc1F)S2 (stereo not given) | 0.0941% (inactive) | 
O=C(NCCC1=CCCCC1)c1ccc(-n2cncn2)cc1 | 7.38% (inactive) | 
CN1OC[C@@H]2CN(S(=O)(=O)c3cccc(C(F)(F)F)c3)[C@H](c3ccc(-c4cc5ccccc5o4)cc3)C[C@@H]21 | -19.4% (inactive) | 
C=CCn1c(SCc2cccc(F)c2)nc2cc(C(=O)N3CCC(C(N)=O)CC3)ccc2c1=O | -5.4% (inactive) | 
CCCCC(=O)N(C)c1c(CC)nc2c(OCc3ccc(Cl)cc3Cl)cccn12 | -5.31% (inactive) | 
CN(C(=O)COC(=O)Cc1ccccc1[N+](=O)[O-])C1CCS(=O)(=O)C1 (stereo not given) | 1.07% (inactive) | 
Cc1ccc(C(NC(=O)C2CCN(CCOc3ccc(Cl)cc3Cl)CC2)c2ccccn2)cc1 (stereo not given) | -11.3% (inactive) | 
CC1(C(=O)NS(=O)(=O)c2cccs2)CCN1C(=O)Cc1ccc(-c2ccccc2)cc1 (stereo not given) | -1.09% (inactive) | 
CCn1cc(C(=O)NCC2COc3ccccc3O2)c2cc(OC)c(OC)cc2c1=O (stereo not given) | -0.135% (inactive) | 
